Hits are enriched below; roughly 1.8% of the tested compounds scored in any of these assays.
TSHR antag: Antagonists of the Thyroid Stimulating Hormone Receptor: HTS campaign | Thyrotropin receptor (Homo sapiens), P16473 | TSHR-expressing cells, TSH-stimulated cAMP HTRF, 2 h; active compounds read low | activity change, negative = inhibition, % at 11.5 µM | 330,000 compounds, 0.2% hits;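 active = activity change below a set negative limit, meaning inhibition stronger than a set level, cut at about -70% in these data; inconclusive = activity change between two set negative limits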
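Antagonism was scored as loss of TSH-driven cAMP in TSHR cells, stimulated with 4nM TSH (EC80) for 2 hours at 37 deg C and detected by homogeneous HTRF competition immunoassay.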
HEK293 tox: qHTS of GLP-1 Receptor Inverse Agonists: Cytotox Screen; 410,000 compounds, 0.13% hits; AID 624418, 2012; Potency, µM (titrated, usually from 38.3 µM), actives largely listed as inhibitors; HEK293 cAMP-luciferase reporter cells, luminescence, 24 h;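 note: loss of luciferase light is scored as toxicity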
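Cells in DMEM/10% Nu serum/1% pen-strep, 1536-well format. Pre-incubated 12 h, dosed with 23 nL compound, incubated a further 24 h. Luciferase detection, 12 min at room temp, luminescence.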
GLP1R inv ag: qHTS of GLP-1 Receptor Inverse Agonists (Inhibition Mode). HEK293 GLP-1R CRE-luciferase, luminescence, 24 h; GLP-1R form is constitutively active. Potency, µM (highest dose often 38.3 µM), usual class: inhibitors. 410,000 compounds, 1.6% hits; note: nearly all actives have a fitted effect of over 55% in size
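Constitutively active GLP-1R drives a cAMP-responsive luciferase in stably transfected HEK293 cells; test compounds are added after overnight (12 h) attachment and left 24 hr, and signal loss in luminescence marks inhibition.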
PTHR1 ag: qHTS for PTHR1 Agonists: Primary Screen; Parathyroid hormone/parathyroid hormone-related peptide receptor (Homo sapiens), Q03431; HEK293 GP2 PTHR1 cells, GloSensor cAMP luminescence, 1 h; Potency, µM (highest dose often 115 µM), hits mostly activators; 410,000 compounds, 0.075% hits; note: nearly all actives have a fitted effect of over 55% in size
Target sequence (Q03431 whole entry, looked up): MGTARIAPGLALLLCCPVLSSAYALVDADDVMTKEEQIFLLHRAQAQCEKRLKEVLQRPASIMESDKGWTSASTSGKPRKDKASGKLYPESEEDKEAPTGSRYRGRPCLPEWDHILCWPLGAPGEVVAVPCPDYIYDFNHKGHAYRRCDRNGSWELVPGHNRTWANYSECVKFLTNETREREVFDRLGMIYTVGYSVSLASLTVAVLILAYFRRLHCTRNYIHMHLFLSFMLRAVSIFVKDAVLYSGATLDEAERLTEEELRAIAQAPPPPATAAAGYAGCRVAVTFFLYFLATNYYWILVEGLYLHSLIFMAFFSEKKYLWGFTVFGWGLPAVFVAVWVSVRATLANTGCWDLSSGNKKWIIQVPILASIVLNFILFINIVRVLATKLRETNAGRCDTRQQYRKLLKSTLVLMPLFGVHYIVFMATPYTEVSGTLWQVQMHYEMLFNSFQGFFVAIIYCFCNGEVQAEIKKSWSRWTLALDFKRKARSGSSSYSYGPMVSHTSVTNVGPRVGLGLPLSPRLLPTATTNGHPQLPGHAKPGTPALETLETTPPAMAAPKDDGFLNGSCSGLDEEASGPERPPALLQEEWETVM
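HEK-293-derived GP2 cells expressing PTHR1 and a GloSensor cAMP reporter, 3,000/well, plated overnight, given luciferin plus IBMX (each 0.5 mM as added) for 1 h at 37 °C, then compound for 1 h at 37 °C. Luminescence was read after 15 min at room temperature.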
GLP-1R agonist: qHTS of GLP-1 Receptor Agonists | HEK293 GLP-1R CRE-luciferase, luminescence, 4-6 h; cells express a hypersensitive GLP-1R form | Potency, µM (titrated, usually from 45.6 µM), most hits filed as activators | Glucagon-like peptide 1 receptor (Homo sapiens), P43220 | 380,000 compounds, 0.007% hits
A number is an active result. Unless noted, calls come from the whole dose curve; as a rule, active = well fitted curve in the direction sought with a large enough effect; inconclusive = small, poorly fitted or top-dose-only effect, or another doubt; inactive = no such curve, though single readings can be large; an effect the other way counts as inactive or inconclusive.

CN(CC(=O)NC(=O)NCc1ccccc1)Cc1cccc(Cl)c1Cl was read as TSHR antag inactive, HEK293 tox inactive, GLP1R inv ag 10µM, PTHR1 ag inactive and GLP-1R agonist inactive.
CCCc1cc(C(=O)Nc2ccc(C(=O)c3ccc(C)cc3)cc2)n(C)n1 was read as TSHR antag inactive, HEK293 tox inactive, GLP1R inv ag 5.6µM, PTHR1 ag inactive and GLP-1R agonist inactive.
Cc1cc(Nc2cccc(C(F)(F)F)c2)nc2ccc(NC(=O)c3cncc(Br)c3)cc12 was read as HEK293 tox inactive, GLP1R inv ag inconclusive and PTHR1 ag inactive.
`O=[N+]([O-])c1ccc(NN=Cc2cccc3ccccc23)cc1` gave HEK293 tox inactive, GLP1R inv ag inactive, PTHR1 ag inactive and GLP-1R agonist inactive.
Cc1ccc(C)c(N2CCN(C(=O)c3ccc(CS(=O)Cc4ccc(Cl)cc4)o3)CC2)c1 (centres undefined) was read as TSHR antag inactive, HEK293 tox inactive, GLP1R inv ag 10µM, PTHR1 ag inactive and GLP-1R agonist inactive.
`COc1cccc(/C=N/NC(=S)NC2CC3CC2C2C=CCC32)c1O` (centres undefined) gave TSHR antag inactive, HEK293 tox inconclusive, GLP1R inv ag inactive, PTHR1 ag inactive and GLP-1R agonist inactive.
CCN(CC)CCCC(C)Nc1nccc2c(Cl)cccc12 (centres undefined) was read as HEK293 tox inconclusive, GLP1R inv ag 4.5µM, PTHR1 ag inactive and GLP-1R agonist inactive.
`COc1ccc(N2CCN(C(=O)[C@@H](NC(=O)c3ccccc3Cl)C(C)C)CC2)cc1` gave TSHR antag inactive, HEK293 tox inactive, GLP1R inv ag inactive, PTHR1 ag inactive and GLP-1R agonist inactive.
CC(C)CCn1nnnc1CN1CCN(C(c2ccccc2)c2ccccc2)CC1 was read as TSHR antag inactive, HEK293 tox inactive, GLP1R inv ag 13µM, PTHR1 ag inactive and GLP-1R agonist inactive.
For CCC(C(=O)Nc1cccc(S(=O)(=O)N(C)c2ccccc2)c1)c1ccccc1 (centres undefined) the results were TSHR antag inactive, HEK293 tox inactive, GLP1R inv ag 7.1µM, PTHR1 ag inactive and GLP-1R agonist inactive.
`Cc1ccc(OCCCCCCN2CCNCC2)cc1` gave HEK293 tox inactive, GLP1R inv ag 2.2µM, PTHR1 ag inactive and GLP-1R agonist inactive.
For CCCc1ccc2oc(C(=O)NCCN3CCCC(C(N)=O)C3)c(C)c2c1 (centres undefined) the results were TSHR antag inactive, HEK293 tox inactive, GLP1R inv ag inconclusive, PTHR1 ag inactive and GLP-1R agonist inactive.
`Cc1ccc(NC(=O)N2CCC(CN3CCCC3)CC2)c(C)c1` gave HEK293 tox inactive, GLP1R inv ag inactive and PTHR1 ag inactive.
Cc1ccc(C(=O)NCC2(c3ccccc3)CCCC2)cc1 was read as TSHR antag inactive, HEK293 tox inactive, GLP1R inv ag 2.5µM, PTHR1 ag inactive and GLP-1R agonist inactive.
O=S(=O)(c1ccccc1)c1nc(-c2ccco2)oc1NCCN1CCOCC1 was read as TSHR antag inactive, HEK293 tox inactive, GLP1R inv ag inactive, PTHR1 ag inactive and GLP-1R agonist inactive.
Screening O=C(CCCOc1ccccc1)N1CCN(c2ccccn2)CC1 returned TSHR antag inactive, HEK293 tox inactive, GLP1R inv ag 10µM, PTHR1 ag inactive and GLP-1R agonist inactive.
Screening O=C(CCc1nc(-c2ccccc2F)no1)Nc1ccc(Oc2ccccc2)cc1 returned TSHR antag -73, HEK293 tox inconclusive, GLP1R inv ag inconclusive, PTHR1 ag inactive and GLP-1R agonist inactive.
For COc1ccc(-c2cc(C(F)(F)F)nc(SCC(=O)NCc3ccc(Cl)cc3)n2)cc1 the results were HEK293 tox inactive, GLP1R inv ag inactive and PTHR1 ag inactive.
`Cc1cn2c(=O)cc(COc3ccc(C(C)(C)C)cc3)nc2s1` gave HEK293 tox inactive, GLP1R inv ag inactive, PTHR1 ag inactive and GLP-1R agonist inactive.
For C/C(CCC(C)C)=N\NC(=S)NCc1ccccc1 the results were TSHR antag inactive, HEK293 tox inactive, GLP1R inv ag inconclusive, PTHR1 ag inactive and GLP-1R agonist inactive.
Screening NC(=O)c1ccnc2c(O)cccc12 returned TSHR antag inactive, PTHR1 ag inactive and GLP-1R agonist inactive.
For CCCCN(C(=O)c1ccc(Cl)cc1)C1CC2CCC(C1)N2C (centres undefined) the results were TSHR antag inactive, HEK293 tox inactive, GLP1R inv ag inconclusive, PTHR1 ag inactive and GLP-1R agonist inactive.
`Cc1ccc(N2C(=O)N(CC(=O)C(C)(C)C)c3ccccc3S2(=O)=O)cc1C` gave HEK293 tox inactive, GLP1R inv ag inconclusive, PTHR1 ag inactive and GLP-1R agonist inactive.
For COc1ccc(-c2cc3c(=O)n(CC(=O)NCCCN4CCC(Cc5ccccc5)CC4)ncn3n2)cc1 the results were TSHR antag inactive, HEK293 tox inactive, GLP1R inv ag 2.24µM, PTHR1 ag inactive and GLP-1R agonist inactive.
Screening CN(C)CC/C=C1/c2cc(F)ccc2Sc2ccc(Cl)cc21 returned HEK293 tox inconclusive, GLP1R inv ag 10µM, PTHR1 ag inactive and GLP-1R agonist inactive.
Screening NC(=O)CSc1nnnn1-c1cccc(O)c1 returned HEK293 tox inactive, GLP1R inv ag inactive and PTHR1 ag inconclusive.
`O=C(Cn1ncc2c(=O)oc3ccccc3c21)N1CCN(c2ccc(Cl)cc2)CC1` gave HEK293 tox inactive, GLP1R inv ag inactive, PTHR1 ag inactive and GLP-1R agonist inactive.
Screening CCC(C)Sc1cccc(-c2nc3cc(C)ccn3c2NC2CCCCC2)c1 (centres undefined) returned TSHR antag inactive, HEK293 tox inconclusive, GLP1R inv ag 5µM, PTHR1 ag inactive and GLP-1R agonist inactive.
Screening CN1C(=O)/C(=C/c2ccccc2F)Sc2ccc(C(=O)NCC3CCCO3)cc21 (centres undefined) returned TSHR antag inactive, HEK293 tox inactive, GLP1R inv ag inconclusive, PTHR1 ag inactive and GLP-1R agonist inactive.
`O=c1cc2c(nn1Cc1ccccc1Cl)-c1ccccc1CC2` gave TSHR antag inactive, HEK293 tox inactive, GLP1R inv ag 10µM, PTHR1 ag inactive and GLP-1R agonist inconclusive.
COc1ccccc1N1CCN(CC(C)N(C(=O)C2CCCCC2)c2ccccn2)CC1 (centres undefined) was read as TSHR antag inactive, HEK293 tox inactive, GLP1R inv ag 10µM, PTHR1 ag inactive and GLP-1R agonist inactive.

Source: PubChem (National Center for Advancing Translational Sciences (NCATS))
